The supplement of paper PMC11732987, “Enantioselective OTUD7B fragment discovery through chemoproteomics screening and high-throughput optimisation” (Communications Chemistry, 2025)

Legend:
Test in all cases: log2 ratio of Biotin-Ahx-Ub-VS probe labelling (fragment/DMSO); higher = less target engagement (more negative = stronger competition), active = hit call of the paper (q ≤ 0.05, log2 ratio ≤ -1)
Conditions in all cases: compound concentration: 200 uM; treatment time: 3 h
USP42 = target: T1, USP42 (UniProt Q9H9J4)
T1 sequence (whole entry): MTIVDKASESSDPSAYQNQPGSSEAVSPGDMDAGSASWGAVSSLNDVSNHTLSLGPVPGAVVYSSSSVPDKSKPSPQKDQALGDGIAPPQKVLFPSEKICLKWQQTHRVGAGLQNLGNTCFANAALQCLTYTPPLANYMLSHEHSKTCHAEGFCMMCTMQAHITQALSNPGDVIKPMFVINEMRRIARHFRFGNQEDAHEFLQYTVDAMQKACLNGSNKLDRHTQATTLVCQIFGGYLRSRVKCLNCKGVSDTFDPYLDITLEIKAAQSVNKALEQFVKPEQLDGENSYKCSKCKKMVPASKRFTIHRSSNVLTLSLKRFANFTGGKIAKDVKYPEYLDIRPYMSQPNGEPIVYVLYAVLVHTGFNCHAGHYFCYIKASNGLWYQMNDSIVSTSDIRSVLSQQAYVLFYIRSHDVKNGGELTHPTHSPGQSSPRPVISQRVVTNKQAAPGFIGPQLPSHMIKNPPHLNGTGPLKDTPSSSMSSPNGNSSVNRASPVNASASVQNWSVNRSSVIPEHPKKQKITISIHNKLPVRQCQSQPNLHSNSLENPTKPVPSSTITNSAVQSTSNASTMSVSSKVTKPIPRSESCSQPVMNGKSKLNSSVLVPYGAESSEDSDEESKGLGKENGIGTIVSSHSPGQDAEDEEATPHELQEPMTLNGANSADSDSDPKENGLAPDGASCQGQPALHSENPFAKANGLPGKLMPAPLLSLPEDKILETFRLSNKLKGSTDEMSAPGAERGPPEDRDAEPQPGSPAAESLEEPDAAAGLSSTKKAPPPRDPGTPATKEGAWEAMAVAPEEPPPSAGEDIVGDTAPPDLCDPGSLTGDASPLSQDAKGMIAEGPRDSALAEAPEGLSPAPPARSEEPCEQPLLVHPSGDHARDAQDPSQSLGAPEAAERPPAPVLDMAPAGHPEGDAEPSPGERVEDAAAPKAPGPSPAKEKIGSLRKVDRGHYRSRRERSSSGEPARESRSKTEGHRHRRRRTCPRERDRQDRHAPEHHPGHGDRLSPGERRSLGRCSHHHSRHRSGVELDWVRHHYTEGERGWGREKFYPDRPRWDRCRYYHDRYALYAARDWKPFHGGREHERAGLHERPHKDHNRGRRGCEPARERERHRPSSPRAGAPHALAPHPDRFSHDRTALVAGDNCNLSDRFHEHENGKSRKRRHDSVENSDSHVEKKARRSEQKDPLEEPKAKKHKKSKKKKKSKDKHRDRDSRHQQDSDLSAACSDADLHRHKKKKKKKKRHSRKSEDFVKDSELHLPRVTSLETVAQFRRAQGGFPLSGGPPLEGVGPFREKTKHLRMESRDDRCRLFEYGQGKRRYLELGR
Outline: (§1)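 HEK293T lysate (495 µg per sample, in Tris/CHAPS/IGEPAL buffer with protease inhibitors) was exposed in triplicate for 3 h to fragment at 200 µM or to vehicle, then to Biotin-Ahx-Ub-VS at 0.5 µM final for 1 h. Labelled DUBs were enriched on NeutrAvidin, digested with LysC and trypsin, and analysed by diaPASEF LC-MS/MS. Spectronaut label-free quantities were normalised to the global median, and values are average log2 ratios of fragment over vehicle from an unpaired t-test. Only proteins with ≥2 unique peptides were used.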

USP46 = USP46 (UniProt P62068)
Outline: as §1

USP47 = target: T2, USP47 (UniProt Q96K76)
T2 sequence (whole entry): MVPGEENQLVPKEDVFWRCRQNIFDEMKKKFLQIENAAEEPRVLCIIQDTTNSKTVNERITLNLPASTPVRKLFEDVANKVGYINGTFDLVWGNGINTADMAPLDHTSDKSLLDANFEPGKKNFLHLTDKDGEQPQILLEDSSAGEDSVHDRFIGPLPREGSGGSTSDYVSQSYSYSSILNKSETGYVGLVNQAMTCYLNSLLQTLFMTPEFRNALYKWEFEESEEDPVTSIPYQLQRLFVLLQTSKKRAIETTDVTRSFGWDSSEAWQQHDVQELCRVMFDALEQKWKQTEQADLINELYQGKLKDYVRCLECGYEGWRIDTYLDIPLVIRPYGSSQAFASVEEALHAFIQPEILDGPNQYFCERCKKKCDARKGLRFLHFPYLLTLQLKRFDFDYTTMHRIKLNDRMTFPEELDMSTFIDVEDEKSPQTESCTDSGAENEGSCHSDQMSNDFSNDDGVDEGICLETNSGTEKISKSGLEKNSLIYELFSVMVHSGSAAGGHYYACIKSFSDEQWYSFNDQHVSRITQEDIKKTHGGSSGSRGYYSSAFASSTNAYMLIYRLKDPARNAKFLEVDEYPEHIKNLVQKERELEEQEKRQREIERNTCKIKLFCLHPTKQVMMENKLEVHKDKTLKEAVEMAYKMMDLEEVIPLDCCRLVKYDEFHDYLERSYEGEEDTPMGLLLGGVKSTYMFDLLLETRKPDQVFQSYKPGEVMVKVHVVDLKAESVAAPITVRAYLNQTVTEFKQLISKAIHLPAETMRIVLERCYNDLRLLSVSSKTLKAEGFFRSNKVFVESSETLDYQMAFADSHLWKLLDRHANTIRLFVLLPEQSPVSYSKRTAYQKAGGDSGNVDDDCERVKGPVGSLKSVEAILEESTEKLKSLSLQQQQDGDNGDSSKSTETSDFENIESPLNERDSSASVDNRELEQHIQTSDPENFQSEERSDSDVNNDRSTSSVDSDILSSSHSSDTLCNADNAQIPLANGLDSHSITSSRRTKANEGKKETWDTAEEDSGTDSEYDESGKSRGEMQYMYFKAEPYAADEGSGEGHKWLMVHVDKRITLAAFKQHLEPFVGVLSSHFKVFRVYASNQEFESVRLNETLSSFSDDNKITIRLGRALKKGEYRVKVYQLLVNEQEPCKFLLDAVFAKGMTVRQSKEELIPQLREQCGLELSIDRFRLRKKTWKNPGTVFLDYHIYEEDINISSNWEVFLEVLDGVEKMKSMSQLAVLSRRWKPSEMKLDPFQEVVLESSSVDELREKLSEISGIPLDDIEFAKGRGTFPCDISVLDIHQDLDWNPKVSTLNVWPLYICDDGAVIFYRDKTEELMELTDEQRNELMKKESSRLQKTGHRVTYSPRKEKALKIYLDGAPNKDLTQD
Outline: as §1

USP48 = target: T3, USP48 (UniProt Q86UV5)
T3 sequence (whole entry): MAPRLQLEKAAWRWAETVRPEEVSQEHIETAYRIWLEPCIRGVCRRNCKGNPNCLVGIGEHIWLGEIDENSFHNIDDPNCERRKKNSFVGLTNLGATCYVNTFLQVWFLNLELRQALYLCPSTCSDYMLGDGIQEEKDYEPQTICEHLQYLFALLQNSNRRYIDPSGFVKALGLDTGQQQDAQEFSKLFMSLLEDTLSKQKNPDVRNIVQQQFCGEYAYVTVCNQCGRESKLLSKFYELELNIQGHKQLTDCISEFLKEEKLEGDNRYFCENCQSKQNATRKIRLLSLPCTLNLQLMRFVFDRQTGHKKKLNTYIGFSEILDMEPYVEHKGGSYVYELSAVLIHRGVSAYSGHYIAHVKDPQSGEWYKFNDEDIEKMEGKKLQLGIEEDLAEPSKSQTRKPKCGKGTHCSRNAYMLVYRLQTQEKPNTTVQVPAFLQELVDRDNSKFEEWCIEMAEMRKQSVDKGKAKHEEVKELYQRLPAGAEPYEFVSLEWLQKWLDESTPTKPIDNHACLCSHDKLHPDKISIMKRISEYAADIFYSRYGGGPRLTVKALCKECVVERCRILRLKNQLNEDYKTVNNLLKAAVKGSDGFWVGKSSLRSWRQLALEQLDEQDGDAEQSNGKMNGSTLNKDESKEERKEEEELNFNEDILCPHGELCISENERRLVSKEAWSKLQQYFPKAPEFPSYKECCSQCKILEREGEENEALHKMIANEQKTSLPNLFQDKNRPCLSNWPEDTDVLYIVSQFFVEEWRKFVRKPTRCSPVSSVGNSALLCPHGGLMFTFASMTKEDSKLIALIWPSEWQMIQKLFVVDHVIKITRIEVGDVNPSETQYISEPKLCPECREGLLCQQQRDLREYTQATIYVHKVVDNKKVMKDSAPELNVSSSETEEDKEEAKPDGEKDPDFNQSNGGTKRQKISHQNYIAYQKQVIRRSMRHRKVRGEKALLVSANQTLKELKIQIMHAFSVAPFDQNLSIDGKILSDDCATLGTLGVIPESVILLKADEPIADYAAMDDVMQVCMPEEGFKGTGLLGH
Outline: as §1

USP5 = target: T4, USP5 (UniProt P45974)
T4 sequence (whole entry): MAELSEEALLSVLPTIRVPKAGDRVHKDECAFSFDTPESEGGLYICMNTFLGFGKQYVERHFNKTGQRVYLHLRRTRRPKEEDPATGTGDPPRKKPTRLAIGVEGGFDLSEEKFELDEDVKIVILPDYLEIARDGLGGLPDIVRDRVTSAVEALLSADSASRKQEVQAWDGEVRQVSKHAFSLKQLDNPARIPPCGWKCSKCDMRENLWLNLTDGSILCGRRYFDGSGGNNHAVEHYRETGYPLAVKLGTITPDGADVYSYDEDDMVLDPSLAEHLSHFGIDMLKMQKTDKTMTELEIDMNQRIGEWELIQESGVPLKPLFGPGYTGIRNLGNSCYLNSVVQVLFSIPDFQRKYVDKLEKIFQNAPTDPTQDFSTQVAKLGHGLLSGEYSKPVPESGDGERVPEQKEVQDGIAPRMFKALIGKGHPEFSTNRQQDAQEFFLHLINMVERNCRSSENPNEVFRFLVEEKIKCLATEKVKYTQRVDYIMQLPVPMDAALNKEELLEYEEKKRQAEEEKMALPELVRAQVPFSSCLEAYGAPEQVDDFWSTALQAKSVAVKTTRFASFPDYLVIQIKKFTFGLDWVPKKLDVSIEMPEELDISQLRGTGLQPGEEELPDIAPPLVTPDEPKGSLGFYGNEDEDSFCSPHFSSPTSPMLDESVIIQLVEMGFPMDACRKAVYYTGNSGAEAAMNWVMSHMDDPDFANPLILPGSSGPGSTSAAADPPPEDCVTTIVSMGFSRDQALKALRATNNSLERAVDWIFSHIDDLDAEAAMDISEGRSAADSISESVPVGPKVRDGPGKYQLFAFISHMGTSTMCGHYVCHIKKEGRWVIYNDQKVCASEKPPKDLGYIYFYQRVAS
Outline: as §1

USP54 = USP54 (UniProt Q70EL1)
Outline: as §1

USP7 = USP7 (UniProt Q93009)
Outline: as §1

USP8 = target: T5, USP8 (UniProt P40818)
T5 sequence (whole entry): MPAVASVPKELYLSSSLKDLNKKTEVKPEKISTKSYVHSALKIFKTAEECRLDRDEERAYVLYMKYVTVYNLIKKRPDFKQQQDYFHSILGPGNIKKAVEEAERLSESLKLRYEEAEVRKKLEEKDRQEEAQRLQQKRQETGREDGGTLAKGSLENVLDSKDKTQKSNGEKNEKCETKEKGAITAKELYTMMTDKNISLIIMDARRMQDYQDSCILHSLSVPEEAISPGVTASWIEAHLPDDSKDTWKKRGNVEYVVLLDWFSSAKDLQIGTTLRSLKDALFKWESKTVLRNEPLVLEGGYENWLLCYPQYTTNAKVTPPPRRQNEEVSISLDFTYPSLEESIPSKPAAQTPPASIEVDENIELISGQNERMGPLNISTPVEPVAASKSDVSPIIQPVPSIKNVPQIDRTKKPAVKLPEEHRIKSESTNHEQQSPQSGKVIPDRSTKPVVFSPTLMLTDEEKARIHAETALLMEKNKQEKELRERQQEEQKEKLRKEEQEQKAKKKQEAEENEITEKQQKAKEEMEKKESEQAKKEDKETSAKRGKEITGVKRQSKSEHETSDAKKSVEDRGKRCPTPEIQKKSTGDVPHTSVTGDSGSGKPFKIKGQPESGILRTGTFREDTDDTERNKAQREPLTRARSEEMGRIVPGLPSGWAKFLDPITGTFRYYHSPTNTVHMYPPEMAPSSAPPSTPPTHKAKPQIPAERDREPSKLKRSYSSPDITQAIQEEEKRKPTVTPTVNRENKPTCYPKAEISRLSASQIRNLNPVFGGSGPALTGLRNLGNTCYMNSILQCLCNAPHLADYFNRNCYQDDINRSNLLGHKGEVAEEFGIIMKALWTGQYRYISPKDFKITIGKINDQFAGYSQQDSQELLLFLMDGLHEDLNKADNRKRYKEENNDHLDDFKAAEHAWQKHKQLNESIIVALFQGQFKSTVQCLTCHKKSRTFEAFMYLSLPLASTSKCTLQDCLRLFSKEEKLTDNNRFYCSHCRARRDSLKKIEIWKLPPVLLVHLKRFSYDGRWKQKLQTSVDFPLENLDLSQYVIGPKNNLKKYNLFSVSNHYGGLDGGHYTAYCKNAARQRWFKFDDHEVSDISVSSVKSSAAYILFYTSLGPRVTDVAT
Outline: as §1

Measured: log2 ratio of Biotin-Ahx-Ub-VS probe labelling

USP7, sequence (Q93009 whole entry, looked up): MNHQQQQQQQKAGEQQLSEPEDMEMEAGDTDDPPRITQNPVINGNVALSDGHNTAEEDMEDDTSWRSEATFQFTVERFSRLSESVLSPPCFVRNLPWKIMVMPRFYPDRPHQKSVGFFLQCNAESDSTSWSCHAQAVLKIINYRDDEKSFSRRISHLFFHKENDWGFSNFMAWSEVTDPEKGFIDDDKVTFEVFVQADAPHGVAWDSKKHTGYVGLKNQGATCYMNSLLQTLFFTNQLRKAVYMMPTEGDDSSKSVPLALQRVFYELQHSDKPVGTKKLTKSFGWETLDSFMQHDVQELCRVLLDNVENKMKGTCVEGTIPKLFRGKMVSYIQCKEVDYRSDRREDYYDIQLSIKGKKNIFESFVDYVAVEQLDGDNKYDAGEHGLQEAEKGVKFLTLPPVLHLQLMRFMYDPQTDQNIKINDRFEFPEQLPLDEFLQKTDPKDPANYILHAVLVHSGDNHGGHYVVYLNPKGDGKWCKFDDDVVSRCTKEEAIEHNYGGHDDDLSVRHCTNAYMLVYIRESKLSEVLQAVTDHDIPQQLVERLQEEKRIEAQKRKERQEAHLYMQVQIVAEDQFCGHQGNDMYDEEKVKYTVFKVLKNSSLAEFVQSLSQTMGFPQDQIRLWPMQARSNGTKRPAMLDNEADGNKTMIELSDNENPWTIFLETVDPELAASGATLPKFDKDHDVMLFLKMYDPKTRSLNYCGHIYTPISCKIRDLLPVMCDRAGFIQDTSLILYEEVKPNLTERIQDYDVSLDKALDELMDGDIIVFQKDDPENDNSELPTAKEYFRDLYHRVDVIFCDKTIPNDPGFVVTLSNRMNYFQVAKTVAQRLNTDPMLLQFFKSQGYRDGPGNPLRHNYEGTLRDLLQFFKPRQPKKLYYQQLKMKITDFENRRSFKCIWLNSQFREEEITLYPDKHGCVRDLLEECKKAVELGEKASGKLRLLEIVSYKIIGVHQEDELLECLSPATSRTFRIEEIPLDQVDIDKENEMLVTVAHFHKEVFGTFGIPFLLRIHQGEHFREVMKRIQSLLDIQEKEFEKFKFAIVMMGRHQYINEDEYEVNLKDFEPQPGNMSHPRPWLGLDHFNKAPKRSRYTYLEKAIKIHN
USP46, sequence (P62068 whole entry): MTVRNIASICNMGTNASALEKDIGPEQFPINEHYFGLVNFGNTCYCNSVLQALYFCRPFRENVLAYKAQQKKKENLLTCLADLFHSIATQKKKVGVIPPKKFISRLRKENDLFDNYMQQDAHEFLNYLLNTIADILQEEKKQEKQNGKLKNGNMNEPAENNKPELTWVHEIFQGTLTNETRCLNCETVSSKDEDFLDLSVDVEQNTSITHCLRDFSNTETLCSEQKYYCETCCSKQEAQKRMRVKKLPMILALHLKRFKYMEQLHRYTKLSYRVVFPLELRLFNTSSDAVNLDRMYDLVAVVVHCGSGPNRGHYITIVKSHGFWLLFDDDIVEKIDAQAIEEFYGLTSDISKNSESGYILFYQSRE
USP54, sequence (Q70EL1 whole entry): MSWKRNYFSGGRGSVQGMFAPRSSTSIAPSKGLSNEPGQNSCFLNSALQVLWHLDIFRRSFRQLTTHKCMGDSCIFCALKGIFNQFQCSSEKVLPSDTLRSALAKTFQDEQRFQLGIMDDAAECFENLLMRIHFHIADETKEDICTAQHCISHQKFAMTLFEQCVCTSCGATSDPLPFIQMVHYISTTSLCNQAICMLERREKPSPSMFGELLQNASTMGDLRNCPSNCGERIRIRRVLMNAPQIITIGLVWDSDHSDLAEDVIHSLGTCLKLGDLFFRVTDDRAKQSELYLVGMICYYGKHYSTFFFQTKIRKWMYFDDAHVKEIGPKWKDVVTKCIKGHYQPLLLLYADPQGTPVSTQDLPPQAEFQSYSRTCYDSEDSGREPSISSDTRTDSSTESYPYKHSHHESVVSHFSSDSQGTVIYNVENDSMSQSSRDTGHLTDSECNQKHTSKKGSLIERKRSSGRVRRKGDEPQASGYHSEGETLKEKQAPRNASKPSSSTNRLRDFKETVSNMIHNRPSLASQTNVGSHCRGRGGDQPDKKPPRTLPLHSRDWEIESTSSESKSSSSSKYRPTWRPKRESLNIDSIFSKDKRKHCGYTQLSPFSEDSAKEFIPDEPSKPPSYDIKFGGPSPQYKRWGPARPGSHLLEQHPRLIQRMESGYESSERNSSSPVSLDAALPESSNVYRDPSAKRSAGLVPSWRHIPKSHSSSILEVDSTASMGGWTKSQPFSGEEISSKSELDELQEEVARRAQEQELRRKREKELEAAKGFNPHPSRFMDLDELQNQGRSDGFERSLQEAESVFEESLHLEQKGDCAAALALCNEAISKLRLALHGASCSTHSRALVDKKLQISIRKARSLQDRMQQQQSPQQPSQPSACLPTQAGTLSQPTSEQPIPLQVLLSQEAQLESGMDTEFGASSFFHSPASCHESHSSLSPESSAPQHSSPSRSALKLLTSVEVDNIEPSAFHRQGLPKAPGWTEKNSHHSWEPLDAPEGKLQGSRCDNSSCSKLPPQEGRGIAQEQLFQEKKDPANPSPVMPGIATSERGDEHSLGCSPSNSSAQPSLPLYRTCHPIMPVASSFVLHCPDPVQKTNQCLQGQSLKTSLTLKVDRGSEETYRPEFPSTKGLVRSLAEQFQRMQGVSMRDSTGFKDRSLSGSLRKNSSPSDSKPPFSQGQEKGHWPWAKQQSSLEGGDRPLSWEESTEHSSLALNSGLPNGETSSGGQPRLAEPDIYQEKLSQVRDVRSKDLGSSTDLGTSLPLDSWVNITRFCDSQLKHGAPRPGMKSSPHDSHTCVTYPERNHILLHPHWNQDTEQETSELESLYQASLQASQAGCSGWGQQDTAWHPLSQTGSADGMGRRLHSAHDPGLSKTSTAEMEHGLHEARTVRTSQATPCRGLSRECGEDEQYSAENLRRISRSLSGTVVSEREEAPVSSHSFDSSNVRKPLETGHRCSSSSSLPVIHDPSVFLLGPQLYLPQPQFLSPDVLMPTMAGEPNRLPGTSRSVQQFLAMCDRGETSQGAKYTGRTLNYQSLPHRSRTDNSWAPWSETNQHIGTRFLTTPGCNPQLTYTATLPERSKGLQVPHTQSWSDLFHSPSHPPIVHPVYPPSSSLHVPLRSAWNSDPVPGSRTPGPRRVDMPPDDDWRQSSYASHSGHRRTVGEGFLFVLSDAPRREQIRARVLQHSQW

Cc1nnc(C(NC(=O)CCl)c2ccccc2)n1C (stereo not drawn)
inactive: USP42 0.478 | USP46 0.418 | USP47 0.26 | USP48 0.313 | USP5 0.627 | USP54 0.407 | USP7 0.438 | USP8 0.467
